Only some compounds are listed: those with a hit (about 0.68% of all), similar ones and a draw of the others.
UGM FP inh: blocks M. tuberculosis UGM enzyme; P9WIQ1; purified UGM, fluorescence polarization probe displacement; inhibition, % at 10 µM; 320,000 tested, 0.06% active; in the data active = inhibition above about 10%, passing the limit was not always enough
Target sequence (P9WIQ1 whole entry, looked up): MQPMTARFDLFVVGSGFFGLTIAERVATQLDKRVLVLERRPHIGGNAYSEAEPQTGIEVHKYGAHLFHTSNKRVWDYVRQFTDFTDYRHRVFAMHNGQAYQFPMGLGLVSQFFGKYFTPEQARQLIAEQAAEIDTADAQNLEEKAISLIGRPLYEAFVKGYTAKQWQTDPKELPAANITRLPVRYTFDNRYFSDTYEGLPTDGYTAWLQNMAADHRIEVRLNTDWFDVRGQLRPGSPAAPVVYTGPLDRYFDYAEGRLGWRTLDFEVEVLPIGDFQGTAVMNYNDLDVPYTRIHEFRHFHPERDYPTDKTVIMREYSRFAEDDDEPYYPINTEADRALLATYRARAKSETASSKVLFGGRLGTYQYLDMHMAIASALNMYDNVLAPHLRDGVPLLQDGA
Mtb hypoxia inh: Mtb hypoxia fluorescent reporter inhibition | fluorescence inhibition, % (concentration not given with the values) | M. tuberculosis hypoxia-regulated fluorescent reporter, fluorescence | 300,000 tested, 0.1% active; in the data active = fluorescence inhibition mostly above about 23%, no sharp cut-off; inactive = mostly below about 17%
ugtP null kill: compounds lethal to S. aureus RN4220 ugtP deletion mutant | OD600 growth, 16 h | growth inhibition, % (no concentration beside the values) | 330,000 tested, 0.54% active; in the data active = growth inhibition above about 68%;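 also: plate controls were untreated wells for no effect and antibiotic for full effect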
Rv3671c protease: Rv3671c (M. tuberculosis) protease inhibition. P9WHR9. inhibition, % at 5.96 µM. 320,000 tested, 0.048% active; in the data active = inhibition above about 38%;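 also: extracellular domain of Rv3671c used as enzyme; 0% = enzyme with DMSO and 100% = no enzyme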
RN4220 kill: kills Staphylococcus aureus RN4220. S. aureus RN4220 growth, OD600, 16 h. 330,000 tested, 0.33% active. inhibition, % (test concentration not listed); in the data active = inhibition above about 85%;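 also: plate controls were untreated cells for no effect and reference antibiotic for full effect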
Mtb betalactam: beta-lactam sensitization of Mtb H37Rv; inhibition, % at 25 µM; 330,000 tested, 0.27% active; M. tuberculosis H37Rv growth with meropenem, percent inhibition; AID 434955; call rule not given here;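 also: growth measured after seven days incubation then overnight dye step; 0% = bacteria only wells and 100% = bacteria with antibiotic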
The depositor's hits bear a star; x = no result shown; + = active, no number.

SMILES	UGM FP inh	Mtb hypoxia inh	ugtP null kill	Rv3671c protease	RN4220 kill	Mtb betalactam
CCCCCCCN1CCC(=O)N(C(CO)c2ccccc2)CC1 (stereo not given)	x	8	2	x	6	x
NC(=O)CCC1NC(=O)C(CO)NC(=O)c2cc([N+](=O)[O-])cc(I)c2NCCC(C(N)=O)NC1=O (stereo not given)	x	1	-5	x	3	x
O=[N+]([O-])c1cc(Cl)cc(/C=N/Nc2nc3ccccc3s2)c1O	0	x	x	8	x	100
CN(c1ccccc1)S(=O)(=O)c1ccc(C(=O)Nc2nnc(-c3ccc(F)cc3)o2)cc1	1	-6	100*	-14	100*	0
O=C(Nc1nnc(-c2ccccc2Cl)o1)c1nc2ccccc2s1	3	7	100*	22	99*	92
CC(CSc1ccc(Br)cc1)CN1CCC(O)CCC1=O (stereo not given)	x	14	10	x	12	x
COc1ccc(C(=O)NCC(=O)N2CCN(C(=O)c3ccco3)CC2)cc1[N+](=O)[O-]	11*	0	3	-2	3	-10
O=C1NC(=S)S/C1=C\C=C\c1ccc([N+](=O)[O-])o1	x	x	100*	x	100*	x
CCN1C(=O)C2C(c3ccc(-c4ccccc4)c(OC)c3)N[C@@](Cc3ccccc3)(C(=O)OC)C2C1=O (stereo not given in full)	x	19	3	x	2	x
O=C(O)c1ccc(-[n+]2c(-c3ccccc3)cc(-c3ccccc3)cc2-c2ccccc2)cc1	0	5	-3	-14	-1	-24
CC1CCN(S(=O)(=O)c2ccc(NC(=S)NC(=O)c3ccc(Cl)cc3)cc2)CC1	-1	x	71	6	-7	40
O=C(Nc1cccc(Cl)c1)NC1CCCCC1	2	5	-9	-7	4	99
CCN1/C(=C/c2sc(-c3ccccc3C)c[n+]2C)Sc2ccccc21	x	x	101*	x	100*	x
Cc1ccc(NC(=S)NN=C2CCCCc3ccccc32)cc1	x	15	+	x	94	x
O=C(CSc1ccc(Cl)cc1)NN=Cc1ccc([N+](=O)[O-])o1	x	-2	100*	x	46	x
Cc1ccc2c(c1)c1c3n2CCCNC3CCC1 (stereo not given)	3	8	-6	-8	3	-2
NC(=O)c1sc2nnc(-c3ccccc3)c(-c3ccccc3)c2c1N	-3	5	84*	-3	2	4
CC(C)(C)OC(=O)CC1CC=CCC(CC(=O)NCCO)C(=O)NCCOC1=O (stereo not given)	x	-3	13	x	8	x
COC(=O)C(O)(c1ccc(NC(=S)NC(=O)c2ccccc2)cc1)C(F)(F)F (stereo not given)	-2	-1	89*	-6	-1	2
CCCCN(C(=O)c1ccco1)c1c(N)n(CCC)c(=O)[nH]c1=O	2	28*	4	1	2	-2
CN1/C(=C\C=O)C(C)(C)c2ccccc21	-2	2	19	-21	2	0
CCOC(=O)c1cc2c(OC)ccc(OC)c2n1CC(=O)c1ccccc1	1	8	89*	1	3	-1
Cc1nc2c(-c3ccccc3)c(C)[nH]n2c(=O)c1Cc1ccccc1	-1	6	-7	7	2	89
COc1cccc(-c2coc3c(C)c4oc(=O)c(CC(=O)O)c(C)c4cc23)c1	0	2	99*	-10	95*	0
COc1ccccc1NS(=O)(=O)c1cccc(C(=O)N/N=C/c2ccc(OCC(=O)O)cc2)c1	1	x	x	-3	x	8
Oc1c(Cl)cc(Cl)c2cccnc12	x	-13	41	x	56	x
C#CCOCCOCCOCCNc1nc(N2CCN(C(=O)C(CCC(=O)O)n3cc(C(N)CCCCN)nn3)CC2)nc(N2CCN(C(=O)C(CCCN=C(N)N)n3cc(C(N)C(C)CC)nn3)CC2)n1 (stereo not given)	x	-2	-1	x	7	x
Cc1ccccc1OCC(=O)Nn1c(COc2ccccc2)nc2ccccc2c1=O	0	x	99*	0	110*	-2
Brc1ccccc1OCCNCc1ccccc1	0	-10	-3	2	3	3
CCN1CC2C3C(=O)N(Cc4ccccc4)C(=O)C3[C@](CC)(C1=O)N2C(=O)c1ccc(C(C)(C)C)cc1 (stereo not given in full)	x	-3	-6	x	4	x
